The list is not random: actives were taken first. Their share in the collection is about 4%.
HIF-2a inh: inhibitors of HIF-2a; inhibition, % at 18.8 µM; AID 624352; 360,000 compounds, 0.72% hits; 786-0 RCC cells HIF-2a reporter, luciferase luminescence, overnight;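 active means inhibition of the luminescence signal of 40% or more relative to plate controls, in a single-dose primary screen at 18.75 µM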
CF NFkB inh: cystic fibrosis NF-kB activation inhibition | KKLEB NF-kB-GFP reporter, PAF-induced, GFP fluorescence overnight | AID 588850 | inhibition, % at 5 µM | 360,000 compounds, 0.86% hits;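 active means at least 50% inhibition at 5 µM, scaled per plate between neutral and stimulator controls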;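 further: PAF is a Pseudomonas aeruginosa culture filtrate used as stimulus; plate controls were PAF-stimulated DMSO wells for no effect and unstimulated DMSO wells for full effect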
Peg3 promoter: reduces Peg3 promoter-driven luciferase expression in HeLa | HeLa PEG-Prom luciferase reporter, luminescence, overnight | 360,000 compounds, 1.7% hits | inhibition, % at 20 µM | AID 588405;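 active means inhibition of at least 50% at 20 µM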
TWEAK Fn14 block: inhibitors of TWEAK-Fn14 interaction signaling; inhibition, % at 10 µM; 360,000 compounds, 2% hits; TWEAK-stimulated Fn14 reporter cells, luciferase luminescence, 8 h; AID 1159606; in the data active means inhibition above about 50%
KKLEB cytotox: CF airway cell cytotoxicity counter-screen; KKLEB CF airway cells viability, ATPlite luminescence, overnight; hits give low values; cells stimulated with P. aeruginosa culture filtrate; activity change (cytotoxicity), % at 5 µM; 360,000 compounds, 0.36% hits; AID 602141;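 active means corrected activity change at or below -50% at 5 µM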
TROY signal inh: TROY signaling inhibition; inhibition, % at 10 µM; 360,000 compounds, 0.98% hits; Q293 LMP1-TROYcd NF-kB luciferase reporter, 4 h;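 active means compounds whose plate-normalised and pattern-corrected inhibition of the luciferase reporter signal at the single screening dose is 50% or more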
* = called active by the depositor.

How did COc1cc(/C=C/C(=O)OCC(=O)Nc2ccccc2Sc2ccc(Cl)cc2)ccc1O do in these assays?
HIF-2a inh: 7; CF NFkB inh: 2; Peg3 promoter: 7; TWEAK Fn14 block: 36; KKLEB cytotox: -3; TROY signal inh: 52*

Results for COc1ccccc1N1C(C)=CC(=C(C#N)c2nc3ccccc3s2)C=C1C ?
HIF-2a inh: 5; CF NFkB inh: 5; Peg3 promoter: 0; TWEAK Fn14 block: 83*; KKLEB cytotox: -2; TROY signal inh: 72*

What do the screens show for `O=S(=O)(NC(=NC1CCCCC1)c1ccccc1F)c1ccccc1`?
HIF-2a inh: 6; CF NFkB inh: 2; Peg3 promoter: 28; TWEAK Fn14 block: 63*; KKLEB cytotox: 0; TROY signal inh: -7

What do the screens show for `O=C(NNCc1ccc(O)cc1)c1ccccc1Cl`?
HIF-2a inh: -94; CF NFkB inh: -1; Peg3 promoter: -118; TWEAK Fn14 block: 27; KKLEB cytotox: 18; TROY signal inh: -15

Results for Cc1ccc(NC(=O)N2CCCc3ccccc32)cc1C ?
HIF-2a inh: -172; CF NFkB inh: -6; Peg3 promoter: -170; TWEAK Fn14 block: 26; KKLEB cytotox: 0; TROY signal inh: 65*

What do the screens show for `O=C(Cc1ccccc1)N/N=C/c1cc(Br)cc(Br)c1O`?
HIF-2a inh: 14; CF NFkB inh: 17; Peg3 promoter: 54*; TWEAK Fn14 block: 4; KKLEB cytotox: -13; TROY signal inh: 32

How did Cc1ccc(C(O)c2ncc(-c3ccc(Cl)cc3)[nH]2)cc1 (centres undefined) do in these assays?
HIF-2a inh: -105; CF NFkB inh: 16; Peg3 promoter: -92; TWEAK Fn14 block: -32; KKLEB cytotox: -4; TROY signal inh: -20

What do the screens show for `Cc1ccc(NC(=O)Cn2nc(-c3ccco3)ccc2=O)cc1Cl`?
HIF-2a inh: 17; CF NFkB inh: -39; Peg3 promoter: 9; TWEAK Fn14 block: -3; KKLEB cytotox: -2; TROY signal inh: 19

How did CC(OC(=O)c1ccc(NC(=O)CC#N)cc1)C(=O)NC(c1ccccc1)c1ccccc1 (centres undefined) do in these assays?
HIF-2a inh: 8; CF NFkB inh: -18; Peg3 promoter: 5; TWEAK Fn14 block: 5; KKLEB cytotox: -1; TROY signal inh: 5

Results for CCOc1ccc(NC(=S)N(CCOC)C2CCN(C(C)C)CC2)cc1 ?
HIF-2a inh: 11; CF NFkB inh: 15; Peg3 promoter: -3; TWEAK Fn14 block: -2; KKLEB cytotox: -1; TROY signal inh: -1

What do the screens show for `Cc1ccccc1C(=O)N1CCC(C(=O)Nc2ccc(S(=O)(=O)N3C(C)CCCC3C)cc2)CC1` (centres undefined)?
HIF-2a inh: 6; CF NFkB inh: 2; Peg3 promoter: 78*; TWEAK Fn14 block: 14; KKLEB cytotox: -11; TROY signal inh: 10

What do the screens show for `CC(C)(C)OC(=O)NCc1ccc(NC(=O)c2nc[nH]c2C(=O)NCCN(CCNC(=O)c2[nH]cnc2C(=O)Nc2ccc(CNC(=O)OC(C)(C)C)cc2)CCNC(=O)c2[nH]cnc2C(=O)Nc2ccc(CNC(=O)OC(C)(C)C)cc2)cc1`?
HIF-2a inh: 15; CF NFkB inh: -25; Peg3 promoter: 9; TWEAK Fn14 block: -28; KKLEB cytotox: 3; TROY signal inh: 1

Results for Cc1ccc(-c2nn(CC(=O)NCc3cc(-c4nn(C)c(=O)c5ccccc45)ccc3C)c(=O)c3ccccc23)cc1 ?
HIF-2a inh: 2; CF NFkB inh: 0; Peg3 promoter: 70*; TWEAK Fn14 block: 24; KKLEB cytotox: 8; TROY signal inh: 7

How did CC(C)[n+]1ccn(C2=C([O-])c3ccccc3C(=O)/C2=N\S(=O)(=O)c2ccccc2)c1 do in these assays?
HIF-2a inh: -17; CF NFkB inh: -1; Peg3 promoter: 1; TWEAK Fn14 block: 12; KKLEB cytotox: -2; TROY signal inh: -4

Results for O=[N+]([O-])c1ccc(N/N=C/c2sc(N3CCOCC3)nc2-c2ccccc2)c(S(=O)(=O)Nc2ccccc2Cl)c1 ?
HIF-2a inh: 31; CF NFkB inh: 26; Peg3 promoter: 68*; TWEAK Fn14 block: 69*; KKLEB cytotox: -29; TROY signal inh: 49

What do the screens show for `O=C(O)/C=C/c1ccc(OCc2cccc(F)c2)cc1`?
HIF-2a inh: 31; CF NFkB inh: 1; Peg3 promoter: -11; TWEAK Fn14 block: 21; KKLEB cytotox: 0; TROY signal inh: 19

How did CN1CCc2c(sc(NC(=O)c3ccco3)c2C(N)=O)C1 do in these assays?
HIF-2a inh: -53; CF NFkB inh: 0; Peg3 promoter: -34; TWEAK Fn14 block: 17; KKLEB cytotox: 0; TROY signal inh: 1

Results for C/C(=C\c1cccc(Cl)c1Cl)C(=O)c1c(C)cc(C)[nH]c1=O ?
HIF-2a inh: 10; CF NFkB inh: -5; Peg3 promoter: 9; TWEAK Fn14 block: 72*; KKLEB cytotox: 1; TROY signal inh: 21

Results for COc1ccc(Nc2c3ccccc3nc3ccccc23)cc1 ?
HIF-2a inh: 33; CF NFkB inh: -73; Peg3 promoter: 78*; TWEAK Fn14 block: -65; KKLEB cytotox: -7; TROY signal inh: -21

How did COc1ccc(CCNc2c3ccccc3nc3ccccc23)cc1OC do in these assays?
HIF-2a inh: 51*; CF NFkB inh: -1; Peg3 promoter: 73*; TWEAK Fn14 block: -71; KKLEB cytotox: -17; TROY signal inh: -36

Results for CCc1nc2c(OCc3cccc(Cl)c3)cccn2c1N(C)C(C)=O ?
HIF-2a inh: 15; CF NFkB inh: -34; Peg3 promoter: 13; TWEAK Fn14 block: -11; KKLEB cytotox: 16; TROY signal inh: -9

Results for COc1ccccc1C(=O)NCCNc1ccc([N+](=O)[O-])cc1Cl ?
HIF-2a inh: -17; CF NFkB inh: 14; Peg3 promoter: 5; TWEAK Fn14 block: -27; KKLEB cytotox: -6; TROY signal inh: 5

What do the screens show for `O=C(COC(=O)CCS(=O)(=O)c1ccccc1)Nc1ccc(N2CCCCC2)cc1`?
HIF-2a inh: -28; CF NFkB inh: -9; Peg3 promoter: -42; TWEAK Fn14 block: -1; KKLEB cytotox: 7; TROY signal inh: -2

How did COC(=O)c1c(C)n(-c2ccccc2)c2ccc(O)cc12 do in these assays?
HIF-2a inh: 9; CF NFkB inh: 26; Peg3 promoter: 22; TWEAK Fn14 block: 17; KKLEB cytotox: 7; TROY signal inh: 18

What do the screens show for `Cc1nc(N/N=C/c2cccc([N+](=O)[O-])c2)cc(N2CCCCC2)n1`?
HIF-2a inh: 7; CF NFkB inh: 15; Peg3 promoter: 27; TWEAK Fn14 block: 19; KKLEB cytotox: -15; TROY signal inh: 12

What do the screens show for `CCN(CC)C(=O)[C@H]1C[C@H](CC(=O)NCc2ccco2)C(=O)N2CCc3c([nH]c4cc(-c5ccco5)ccc34)[C@]12C`?
HIF-2a inh: 3; CF NFkB inh: -4; Peg3 promoter: 10; TWEAK Fn14 block: 37; KKLEB cytotox: 7; TROY signal inh: -11

How did Cc1onc(-c2ccccc2Cl)c1C(=O)NNC(=O)c1cccc(F)c1 do in these assays?
HIF-2a inh: 11; CF NFkB inh: 5; Peg3 promoter: 0; TWEAK Fn14 block: 76*; KKLEB cytotox: -4; TROY signal inh: 6
